The structures appear in SMILES notation. Compounds without any hit were thinned out: in the full panel of roughly 79,000, 15% have a hit. A number with no mark means an inactive call. Calls of active or inactive are those of the source. No stated cut-off is given here; in the data, active means growth inhibition above about 70%; inactive means the rest.

A short description of the first assay: NCI Yeast Anticancer Drug Screen. Data for the rad50 strain (AID 155).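 Further: 0% = growth of vehicle-only cultures of the same strain.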 The note with it: S. cerevisiae rad50 strain growth inhibition; at 5.0 µM (retest, dose inferred, filed as 0.5); active compounds read high. The essentials:
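Relative growth inhibition (compound vs vehicle) was measured in yeast with a defined repair-gene alteration.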
As for `O=C(OC1C2CCC2C2CC21)c1ccc([N+](=O)[O-])cc1[N+](=O)[O-]` (stereo not drawn), the growth inhibition is 26%.
Consider `N#CCc1nc2c(s1)C(=O)c1ccccc1C2=O`, for which the growth inhibition was 52%.
For the compound `CC1=C(C(=S)Nc2ccc(Cl)c(C(=O)OC(C)C)c2)SCCO1`, the growth inhibition was 27%.
Turning to `O=C1C(Cl)=C(c2ccc([N+](=O)[O-])cc2)C(=O)c2c(O)cccc21`, the growth inhibition is 79% (active).
Same read-out and setting: in the case of `CCOc1ccc2nc(C)cc(C)c2c1` it was -1%; in that of `CN(C)CC(O)c1cc(-c2ccc(Cl)cc2)nc2c(Cl)cc(Cl)cc12` (stereo not drawn), 11%.
Consider `CCCC(=S)N1CCOCC1`, for which the growth inhibition was -1%.
`C/C(=C/CC1CCC2C3=CCC4CC(O)CCC4(C)C3CCC12C)C(C)C(C)C` (stereo not drawn): the growth inhibition is 17%.
With `NCC(O)CSc1ccc(Cl)c(Cl)c1` (stereo not drawn), the growth inhibition is 2%.
Same read-out and setting: the result for `CCCCCCCCC(=O)NCCCNCCCNC(=O)CCCCCCCC` reads -17%; that for `O=C1c2ccc(O)cc2C(=O)c2c1ccc(O)c2O`, 28%.
In the case of `Clc1nc(Cl)c(Cl)c(-c2ccccc2)n1`, the growth inhibition was 35%.
Regarding `Cc1ccc(-c2c(C#N)c(-c3ccc(Cl)cc3)c(C#N)c(=O)n2NS(=O)(=O)c2ccccc2)cc1`, the growth inhibition was 38%.
Same read-out and setting: the result for `CC(CCC(=O)O)(c1cc(Br)c(O)c(Br)c1)c1cc(Br)c(O)c(Br)c1` reads 19%.
For `N#CC(C(=O)CCCC(=O)Nc1ccc(Cl)cc1)c1ccccc1Cl` (stereo not drawn), the growth inhibition was 2%.
`Cc1ccc(S(=O)(=O)S/C(=N\c2ccccn2)Nc2ccccn2)cc1`: the growth inhibition was 75% (active).
`NC(=O)C1CCCN1C(=O)C1CCCN(Cc2cc(CN3CCCC(C(=O)N4CCCC4C(N)=O)C3)cc(CN3CCCC(C(=O)N4CCCC4C(N)=O)C3)c2)C1` (stereo not drawn): the growth inhibition was 2%.
Same read-out and setting: in the case of `O=C(/C=C\c1cccc2ccccc12)c1ccccn1` it was 7%.
As for `COC(=O)c1cccc2c1C(=O)c1ccccc1-2`, the growth inhibition is -7%.
On to `Cn1c(=S)c2[nH]c(SCCN3CCCCC3)nc2n(C)c1=O`, for which the growth inhibition was 40%.
For the compound `CN(C)CCCSc1c2ccccc2nc2cccc([N+](=O)[O-])c12`, the growth inhibition was 2%.
In the case of `CCCCCCCCN(CCCCCCCC)CC(O)c1cc(-c2ccc(Cl)cc2)nc2c(Cl)cccc12` (stereo not drawn), the growth inhibition was 1%.
On to `CCCCCCCCCCCCS`, for which the growth inhibition was 0%.
Take `COC(=O)c1nc(=S)[nH]c(C(=O)OC)c1C(=O)c1ccc([N+](=O)[O-])cc1`: the growth inhibition is 5%.
On the same count and under the same terms, the result for `Cc1[nH]c2ccccc2c1C1=CC2(C)Nc3ccccc3C2C(C)(C)C1` (stereo not drawn) reads -4%.
On to `CCCCCCCCN(CCCCCCCC)CC(O)c1cc(-c2ccc(OC)cc2)nc2cc(Cl)ccc12` (stereo not drawn), for which the growth inhibition is -2%.
Take `O=C(CC(C[N+](=O)[O-])c1ccc2c(c1)OCO2)c1ccccc1` (stereo not drawn): the growth inhibition was 0%.
Still for that read-out and setting: the result for `CN(C)CCN(C)CCC(=O)/C=C/c1ccccc1` reads 95% (active); that for `NC(N)=NC(N)=Nc1ccc(-c2ccccc2)cc1`, -17%.
For `O=[N+]([O-])c1ccccc1NCCO`, the growth inhibition was 1%.
With `Cn1c2c(c3ccccc31)CCN(CCN1CCN(c3cccc(Cl)c3)CC1)C2=O`, the growth inhibition is 34%.
As to `CC(=O)Oc1c2c(c(C)c3ccccc13)C(=O)c1cccnc1C2=O`, the growth inhibition was 6%.
As to `O=C(/C(=C/c1ccc2c(c1)OCO2)c1ccccc1)c1ccc(OCCN2CCCC2)cc1`, the growth inhibition was -2%.
`O=C1C(=O)c2cc(Cl)ccc2-c2ccc(Cl)cc21`: the growth inhibition was 20%.
`C/C(=N/NC(=O)Nc1ccc(N=Nc2ccccc2)cc1)c1cccnc1`: the growth inhibition was -10%.
Consider `CC(Cl)C(=O)Nc1cc2ccccc2oc1=O` (stereo not drawn), for which the growth inhibition is -7%.
Consider `CC(C)c1ccc2c(c1)CCC1C(C)(CN)CCCC21C` (stereo not drawn), for which the growth inhibition was 27%.
With `CN(NC1OC(=O)c2ccccc21)c1ccc(C(F)(F)F)cc1[N+](=O)[O-]` (stereo not drawn), the growth inhibition is 46%.
As for `CCCC(CC)c1c(O)c(O)c(C(CC)CCC)c(C(CC)CCC)c1C(CC)CCC` (stereo not drawn), the growth inhibition is 4%.

Staying with this assay, now noted: S. cerevisiae rad50 strain growth inhibition; at 50.0 µM (retest, dose inferred, filed as 5.0); active compounds read high.
`O=C(OC1C2CCC2C2CC21)c1ccc([N+](=O)[O-])cc1[N+](=O)[O-]` (stereo not drawn): the growth inhibition is 95% (active).
Consider `N#CCc1nc2c(s1)C(=O)c1ccccc1C2=O`, for which the growth inhibition was 99% (active).
Regarding `CC1=C(C(=S)Nc2ccc(Cl)c(C(=O)OC(C)C)c2)SCCO1`, the growth inhibition was 71% (active).
With `O=C1C(Cl)=C(c2ccc([N+](=O)[O-])cc2)C(=O)c2c(O)cccc21`, the growth inhibition was 95% (active).
Regarding `CCOc1ccc2nc(C)cc(C)c2c1`, the growth inhibition was 75% (active).
`CN(C)CC(O)c1cc(-c2ccc(Cl)cc2)nc2c(Cl)cc(Cl)cc12` (stereo not drawn): the growth inhibition is 99% (active).
The same measure, in the same setting: in the case of `CCCC(=S)N1CCOCC1` it was -2%; in that of `C/C(=C/CC1CCC2C3=CCC4CC(O)CCC4(C)C3CCC12C)C(C)C(C)C` (stereo not drawn), 97% (active).
`NCC(O)CSc1ccc(Cl)c(Cl)c1` (stereo not drawn): the growth inhibition was 11%.
Turning to `CCCCCCCCC(=O)NCCCNCCCNC(=O)CCCCCCCC`, the growth inhibition is -17%.
On to `O=C1c2ccc(O)cc2C(=O)c2c1ccc(O)c2O`, for which the growth inhibition is 97% (active).
Consider `Clc1nc(Cl)c(Cl)c(-c2ccccc2)n1`, for which the growth inhibition was 75% (active).
Take `Cc1ccc(-c2c(C#N)c(-c3ccc(Cl)cc3)c(C#N)c(=O)n2NS(=O)(=O)c2ccccc2)cc1`: the growth inhibition was 50%.
Take `CC(CCC(=O)O)(c1cc(Br)c(O)c(Br)c1)c1cc(Br)c(O)c(Br)c1`: the growth inhibition was 91% (active).
For `N#CC(C(=O)CCCC(=O)Nc1ccc(Cl)cc1)c1ccccc1Cl` (stereo not drawn), the growth inhibition was 0%.
For the compound `Cc1ccc(S(=O)(=O)S/C(=N\c2ccccn2)Nc2ccccn2)cc1`, the growth inhibition was 21%.
On to `NC(=O)C1CCCN1C(=O)C1CCCN(Cc2cc(CN3CCCC(C(=O)N4CCCC4C(N)=O)C3)cc(CN3CCCC(C(=O)N4CCCC4C(N)=O)C3)c2)C1` (stereo not drawn), for which the growth inhibition was 9%.
With `O=C(/C=C\c1cccc2ccccc12)c1ccccn1`, the growth inhibition is 97% (active).
The same measure, in the same setting: the result for `COC(=O)c1cccc2c1C(=O)c1ccccc1-2` reads 37%; that for `Cn1c(=S)c2[nH]c(SCCN3CCCCC3)nc2n(C)c1=O`, 54%; that for `CN(C)CCCSc1c2ccccc2nc2cccc([N+](=O)[O-])c12`, 10%.
For `CCCCCCCCN(CCCCCCCC)CC(O)c1cc(-c2ccc(Cl)cc2)nc2c(Cl)cccc12` (stereo not drawn), the growth inhibition was 5%.
`CCCCCCCCCCCCS`: the growth inhibition was -3%.
Turning to `COC(=O)c1nc(=S)[nH]c(C(=O)OC)c1C(=O)c1ccc([N+](=O)[O-])cc1`, the growth inhibition was 84% (active).
With `Cc1[nH]c2ccccc2c1C1=CC2(C)Nc3ccccc3C2C(C)(C)C1` (stereo not drawn), the growth inhibition is 26%.
Regarding `CCCCCCCCN(CCCCCCCC)CC(O)c1cc(-c2ccc(OC)cc2)nc2cc(Cl)ccc12` (stereo not drawn), the growth inhibition is 81% (active).
For `O=C(CC(C[N+](=O)[O-])c1ccc2c(c1)OCO2)c1ccccc1` (stereo not drawn), the growth inhibition is -3%.
Still for that read-out and setting: in the case of `CN(C)CCN(C)CCC(=O)/C=C/c1ccccc1` it was 99% (active); in that of `NC(N)=NC(N)=Nc1ccc(-c2ccccc2)cc1`, 96% (active); in that of `O=[N+]([O-])c1ccccc1NCCO`, -2%.
In the case of `Cn1c2c(c3ccccc31)CCN(CCN1CCN(c3cccc(Cl)c3)CC1)C2=O`, the growth inhibition is 34%.
For the compound `CC(=O)Oc1c2c(c(C)c3ccccc13)C(=O)c1cccnc1C2=O`, the growth inhibition is 4%.
As for `O=C(/C(=C/c1ccc2c(c1)OCO2)c1ccccc1)c1ccc(OCCN2CCCC2)cc1`, the growth inhibition is -4%.
For `O=C1C(=O)c2cc(Cl)ccc2-c2ccc(Cl)cc21`, the growth inhibition is 90% (active).
Same read-out and setting: the result for `C/C(=N/NC(=O)Nc1ccc(N=Nc2ccccc2)cc1)c1cccnc1` reads -6%.
Regarding `CC(Cl)C(=O)Nc1cc2ccccc2oc1=O` (stereo not drawn), the growth inhibition is 9%.
Take `CC(C)c1ccc2c(c1)CCC1C(C)(CN)CCCC21C` (stereo not drawn): the growth inhibition is 100% (active).
For the compound `CN(NC1OC(=O)c2ccccc21)c1ccc(C(F)(F)F)cc1[N+](=O)[O-]` (stereo not drawn), the growth inhibition was 39%.
Regarding `CCCC(CC)c1c(O)c(O)c(C(CC)CCC)c(C(CC)CCC)c1C(CC)CCC` (stereo not drawn), the growth inhibition was 76% (active).

Source of the values: PubChem BioAssay (NCI).
